From PubChem BioAssay (EPA / NIEHS)
Inconclusive results are not listed. Where a structure was tested more than once in an assay, its records may differ in their call. Active and inactive are the calls of the source. How the source made its calls: active means hit-call score of the fitted dose curve at least 0.9, where 1 is the maximum; inconclusive means response in the unintended direction; inactive means score below 0.9.

Legend:
[1] = molecular target: human Janus Kinase 2 (Jak2), JAK2 (gene 3717) (UniProt O60674); experiment: NVS_ENZ_hJak2: NovaScreen (NVS) Enzymatic Assay for human Janus Kinase 2 (Jak2) (AID 2283169)
Procedure, shortened: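 Single-point duplicate screen at 25 uM, with hits run in concentration series to a 50 uM top dose. Substrate-product separation by mobility shift with fluorescence detection, 1 h post-dosing; DMSO baseline.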

[2] = molecular target: human c-Jun N-terminal Kinases (JNK2), MAPK9 (gene 5601) (UniProt P45984); experiment: NVS_ENZ_hJNK2: NovaScreen (NVS) Enzymatic Assay for human c-Jun N-terminal Kinases (JNK2) (AID 2283171)
Procedure, shortened: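 Chemicals first tested in duplicate at 25 uM, then in singleton concentration series up to 50 uM, against extracted JNK2 enzyme. Activity loss read by fluorescence with mobility-shift separation 1 h post-dose; DMSO baseline.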

[3] = molecular target: Mitogen-activated protein kinase 3 (Homo sapiens) (UniProt P27361); experiment: NVS_ENZ_hMAPK3: NovaScreen (NVS) Enzymatic Assay for human Mitogen-Activated Protein Kinase 3 (MAPK 3) (AID 2283177)
Sequence of Mitogen-activated protein kinase 3 (Homo sapiens) (P27361 whole entry, looked up): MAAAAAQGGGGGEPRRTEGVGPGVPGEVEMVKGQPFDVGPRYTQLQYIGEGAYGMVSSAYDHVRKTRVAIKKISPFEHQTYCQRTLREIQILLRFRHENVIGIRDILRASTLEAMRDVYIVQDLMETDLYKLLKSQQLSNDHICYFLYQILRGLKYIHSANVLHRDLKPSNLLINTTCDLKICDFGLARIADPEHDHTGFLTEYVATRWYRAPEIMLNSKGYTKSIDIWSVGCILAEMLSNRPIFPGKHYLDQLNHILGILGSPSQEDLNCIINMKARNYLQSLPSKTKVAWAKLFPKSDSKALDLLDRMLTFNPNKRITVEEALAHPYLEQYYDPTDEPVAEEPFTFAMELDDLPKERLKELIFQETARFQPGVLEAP
Procedure, shortened: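 Chemicals were first tested in duplicate at 25 uM, with hits re-run as concentration series (max 50 uM). Recombinant enzyme activity, measured 1 h post-dose in a cell-free format, was read by fluorescence/mobility shift relative to DMSO.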

[4] = molecular target: Collagenase 3 (Homo sapiens) (UniProt P45452); experiment: NVS_ENZ_hMMP13: NovaScreen (NVS) Enzymatic Assay for human Matrix Metalloproteinase-13 (MMP13) (AID 2283182)
Procedure, shortened: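 Recombinant MMP13 cleaving fluorescent substrate, cell-free, measured 1 h after dosing. Primary duplicate screen at 25 uM; actives tested in concentration-response up to 50 uM; loss of signal relative to DMSO.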

[5] = molecular target: human Matrix Metalloproteinase-7 (MMP7), MMP7 (gene 4316) (UniProt P09237); experiment: NVS_ENZ_hMMP7: NovaScreen (NVS) Enzymatic Assay for human Matrix Metalloproteinase-7 (MMP7) (AID 2283183)
Sequence of human Matrix Metalloproteinase-7 (MMP7), MMP7 (gene 4316) (P09237 whole entry, looked up): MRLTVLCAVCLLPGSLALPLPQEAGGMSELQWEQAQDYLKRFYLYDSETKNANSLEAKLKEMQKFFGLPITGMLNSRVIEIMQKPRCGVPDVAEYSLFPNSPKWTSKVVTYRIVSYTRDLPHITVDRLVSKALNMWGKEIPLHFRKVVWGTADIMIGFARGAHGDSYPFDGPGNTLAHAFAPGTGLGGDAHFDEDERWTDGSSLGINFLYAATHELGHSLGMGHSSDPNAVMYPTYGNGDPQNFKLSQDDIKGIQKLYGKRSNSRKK
Procedure, shortened: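 Compounds first tested at 25 uM in duplicate, then at up to 50 uM in concentration series if active. Protease activity measured by fluorescence intensity 1 h after dosing, with fitting relative to DMSO.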

[6] = molecular target: human Matrix Metalloproteinase-3 (MMP3), MMP3 (gene 4314) (UniProt P08254); experiment: NVS_ENZ_hMMP3: NovaScreen (NVS) Enzymatic Assay for human Matrix Metalloproteinase-3 (MMP3) (AID 2283185)
Sequence of human Matrix Metalloproteinase-3 (MMP3), MMP3 (gene 4314) (P08254 whole entry, looked up): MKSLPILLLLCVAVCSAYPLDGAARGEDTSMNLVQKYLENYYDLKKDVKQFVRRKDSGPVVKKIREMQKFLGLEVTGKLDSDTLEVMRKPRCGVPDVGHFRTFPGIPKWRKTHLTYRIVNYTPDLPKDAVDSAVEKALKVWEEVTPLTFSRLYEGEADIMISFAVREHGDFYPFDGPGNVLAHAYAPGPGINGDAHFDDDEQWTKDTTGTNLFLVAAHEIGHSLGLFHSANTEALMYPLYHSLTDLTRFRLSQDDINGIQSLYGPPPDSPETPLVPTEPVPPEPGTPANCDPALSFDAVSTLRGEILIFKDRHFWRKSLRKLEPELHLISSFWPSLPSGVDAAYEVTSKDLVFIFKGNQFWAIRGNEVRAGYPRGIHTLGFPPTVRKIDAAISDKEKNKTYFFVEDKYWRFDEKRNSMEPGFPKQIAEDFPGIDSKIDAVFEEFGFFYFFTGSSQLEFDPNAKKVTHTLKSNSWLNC
Procedure, shortened: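 Fluorescent substrate turnover by recombinant MMP3 read after 1 h, signal loss scored against DMSO. Compounds first run in duplicate at 25 uM single dose, then actives confirmed by concentration series.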

[7] = molecular target: human Phosphoinositide 3-kinase alpha (PI3Ka), PIK3CA (gene 5290) (UniProt P42336); experiment: NVS_ENZ_hPI3Ka: NovaScreen (NVS) Enzymatic Assay for human Phosphoinositide 3-kinase alpha (PI3Ka) (AID 2283196)
Sequence of human Phosphoinositide 3-kinase alpha (PI3Ka), PIK3CA (gene 5290) (P42336 whole entry, looked up): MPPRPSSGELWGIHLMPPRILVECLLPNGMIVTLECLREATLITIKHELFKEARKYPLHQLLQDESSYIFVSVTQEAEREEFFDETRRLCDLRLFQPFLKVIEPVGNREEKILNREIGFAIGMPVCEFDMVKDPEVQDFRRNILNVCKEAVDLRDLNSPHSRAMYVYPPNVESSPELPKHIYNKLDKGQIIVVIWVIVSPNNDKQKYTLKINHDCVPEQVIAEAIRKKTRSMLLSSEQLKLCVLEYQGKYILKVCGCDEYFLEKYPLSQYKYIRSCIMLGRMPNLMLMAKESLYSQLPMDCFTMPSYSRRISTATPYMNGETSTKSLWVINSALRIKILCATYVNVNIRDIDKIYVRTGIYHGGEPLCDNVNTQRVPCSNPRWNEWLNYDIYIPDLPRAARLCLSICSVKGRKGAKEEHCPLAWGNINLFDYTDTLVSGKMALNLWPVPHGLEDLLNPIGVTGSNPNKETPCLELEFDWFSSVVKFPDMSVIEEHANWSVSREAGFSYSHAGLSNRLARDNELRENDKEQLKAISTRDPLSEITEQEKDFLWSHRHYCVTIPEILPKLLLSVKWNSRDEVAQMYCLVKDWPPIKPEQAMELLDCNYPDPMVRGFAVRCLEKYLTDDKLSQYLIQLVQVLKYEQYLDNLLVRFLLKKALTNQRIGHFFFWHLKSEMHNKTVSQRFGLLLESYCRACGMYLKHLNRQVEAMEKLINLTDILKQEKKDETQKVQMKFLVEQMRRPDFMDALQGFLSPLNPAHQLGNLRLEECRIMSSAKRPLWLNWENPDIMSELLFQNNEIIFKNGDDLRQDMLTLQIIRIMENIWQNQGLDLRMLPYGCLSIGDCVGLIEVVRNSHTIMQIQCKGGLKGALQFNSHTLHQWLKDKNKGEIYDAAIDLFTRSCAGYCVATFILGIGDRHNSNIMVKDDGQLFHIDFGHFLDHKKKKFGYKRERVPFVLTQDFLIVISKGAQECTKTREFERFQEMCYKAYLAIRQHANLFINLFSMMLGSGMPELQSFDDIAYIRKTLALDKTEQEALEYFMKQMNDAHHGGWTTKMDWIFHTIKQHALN
Procedure, shortened: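 Fluorescence/mobility-shift readout of substrate conversion by recombinant enzyme, 1 h post-dosing. Primary screen in duplicate at 25 uM; actives (e.g. ≥30% inhibition) retested in singleton concentration-response, top concentration 50 uM.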

[8] = molecular target: human Protein Phosphatase, Mg2+/Mn2+ Dependent 1A (PPM1A), PPM1A (gene 5494) (UniProt P35813); experiment: NVS_ENZ_hPPM1A: NovaScreen (NVS) Enzymatic Assay for human Protein Phosphatase, Mg2+/Mn2+ Dependent 1A (PPM1A) (AID 2283198)
Procedure, shortened: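 Primary screen in duplicate at 25 uM, with actives then titrated to a maximum of 50 uM. Recombinant PPM1A dephosphorylation of fluorescent substrate measured at 1 h, with substrate and product separated by mobility shift; inhibition fitted against DMSO.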

[9] = molecular target: human Matrix Metalloproteinase-9 (MMP9), MMP9 (gene 4318) (UniProt P14780); experiment: NVS_ENZ_hMMP9: NovaScreen (NVS) Enzymatic Assay for human Matrix Metalloproteinase-9 (MMP9) (AID 2283190);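 further: cell-free recombinant MMP9 protease activity read by fluorescent substrate signal; active means inhibition seen as loss of fluorescence signal versus DMSO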
Sequence of human Matrix Metalloproteinase-9 (MMP9), MMP9 (gene 4318) (P14780 whole entry, looked up): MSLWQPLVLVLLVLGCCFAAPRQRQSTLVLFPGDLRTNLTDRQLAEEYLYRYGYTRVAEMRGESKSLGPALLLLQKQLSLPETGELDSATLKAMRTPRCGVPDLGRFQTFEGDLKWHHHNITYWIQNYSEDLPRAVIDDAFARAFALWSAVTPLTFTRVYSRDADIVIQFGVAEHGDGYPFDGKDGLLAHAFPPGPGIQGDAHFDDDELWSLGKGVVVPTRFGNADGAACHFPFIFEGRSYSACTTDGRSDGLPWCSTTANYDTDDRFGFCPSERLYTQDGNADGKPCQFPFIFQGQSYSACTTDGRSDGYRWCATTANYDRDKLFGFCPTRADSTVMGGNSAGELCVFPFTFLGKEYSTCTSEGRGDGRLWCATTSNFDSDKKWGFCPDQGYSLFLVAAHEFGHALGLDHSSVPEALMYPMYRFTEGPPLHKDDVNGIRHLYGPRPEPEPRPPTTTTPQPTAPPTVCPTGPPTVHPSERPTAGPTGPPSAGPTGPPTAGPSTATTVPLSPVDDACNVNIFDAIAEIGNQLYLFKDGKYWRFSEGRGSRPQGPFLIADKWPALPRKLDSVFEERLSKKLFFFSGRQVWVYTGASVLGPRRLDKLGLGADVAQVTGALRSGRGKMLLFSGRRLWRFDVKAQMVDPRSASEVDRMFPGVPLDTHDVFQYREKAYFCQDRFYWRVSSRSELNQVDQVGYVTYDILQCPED
Procedure, shortened: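 Extracted enzyme, fluorescent substrate, 1 h post-dose read. Single conc 25 uM in duplicate, then concentration series for actives. Activity = signal loss relative to DMSO negative control.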

[10] = molecular target: human Phosphodiesterase 4A1 (PDE4A1), PDE4A (gene 5141) (UniProt P27815); experiment: NVS_ENZ_hPDE4A1: NovaScreen (NVS) Enzymatic Assay for human Phosphodiesterase 4A1 (PDE4A1) (AID 2283191)
Sequence of human Phosphodiesterase 4A1 (PDE4A1), PDE4A (gene 5141) (P27815 whole entry, looked up): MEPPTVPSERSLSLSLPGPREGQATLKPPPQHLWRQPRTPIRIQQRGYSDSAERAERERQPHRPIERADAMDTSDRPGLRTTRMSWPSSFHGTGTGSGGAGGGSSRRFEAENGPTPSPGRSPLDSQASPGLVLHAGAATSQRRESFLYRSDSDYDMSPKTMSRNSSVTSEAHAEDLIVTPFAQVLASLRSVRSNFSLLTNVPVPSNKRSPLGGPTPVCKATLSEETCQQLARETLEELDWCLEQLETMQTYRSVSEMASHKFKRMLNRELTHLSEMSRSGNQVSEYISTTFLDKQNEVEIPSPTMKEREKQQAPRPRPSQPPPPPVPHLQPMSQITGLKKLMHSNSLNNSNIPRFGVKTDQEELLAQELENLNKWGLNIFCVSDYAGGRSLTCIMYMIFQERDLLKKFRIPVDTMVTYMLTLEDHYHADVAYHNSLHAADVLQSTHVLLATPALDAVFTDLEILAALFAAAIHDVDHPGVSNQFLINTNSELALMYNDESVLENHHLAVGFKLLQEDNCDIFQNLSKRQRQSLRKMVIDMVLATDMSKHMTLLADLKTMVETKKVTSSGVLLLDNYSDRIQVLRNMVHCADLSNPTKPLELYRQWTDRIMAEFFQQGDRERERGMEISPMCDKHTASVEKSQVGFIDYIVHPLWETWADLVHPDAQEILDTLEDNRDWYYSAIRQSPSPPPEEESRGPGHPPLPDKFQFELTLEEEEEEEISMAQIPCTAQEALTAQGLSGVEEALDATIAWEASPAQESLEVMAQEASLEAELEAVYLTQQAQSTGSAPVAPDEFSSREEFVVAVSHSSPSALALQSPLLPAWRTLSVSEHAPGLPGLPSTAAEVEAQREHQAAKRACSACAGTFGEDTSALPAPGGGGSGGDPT
Procedure, shortened: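 Fluorescent substrate turnover by recombinant PDE4A1 read after 1 h by mobility-shift separation. Primary duplicate screen at 25 uM; hits retested in concentration series with a 50 uM maximum, relative to DMSO.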

[11] = molecular target: Histone deacetylase 3 (Homo sapiens) (UniProt O15379); experiment: NVS_ENZ_hHDAC3: NovaScreen (NVS) Enzymatic Assay for human Histone Deacetylase 3 (HDAC3) (AID 2283163)
Sequence of Histone deacetylase 3 (Homo sapiens) (O15379 whole entry, looked up): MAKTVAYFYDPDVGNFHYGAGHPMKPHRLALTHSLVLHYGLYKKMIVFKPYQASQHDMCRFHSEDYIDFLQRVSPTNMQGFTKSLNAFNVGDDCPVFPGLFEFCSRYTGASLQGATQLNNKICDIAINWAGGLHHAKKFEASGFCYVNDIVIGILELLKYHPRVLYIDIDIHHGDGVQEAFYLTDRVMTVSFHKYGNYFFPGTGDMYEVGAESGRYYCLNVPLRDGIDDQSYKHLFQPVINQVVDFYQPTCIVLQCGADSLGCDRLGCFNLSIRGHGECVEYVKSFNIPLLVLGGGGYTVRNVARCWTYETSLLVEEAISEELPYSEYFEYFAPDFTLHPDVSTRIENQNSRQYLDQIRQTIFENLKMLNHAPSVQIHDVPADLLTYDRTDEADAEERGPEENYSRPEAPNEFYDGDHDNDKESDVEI
Procedure, shortened: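 Cell-free enzyme format: loss of fluorescent product after mobility-shift separation, 1 h incubation, recombinant human HDAC3. Single 25 uM duplicate screen first, then concentration series to a 50 uM top for hits; DMSO as baseline.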

[12] = molecular target: human LYN Proto-Oncogene, Src family Tyrosine Kinase (LynA), LYN (gene 4067) (UniProt P07948); experiment: NVS_ENZ_hLynA: NovaScreen (NVS) Enzymatic Assay for human LYN Proto-Oncogene, Src family Tyrosine Kinase (LynA) (AID 2283173)
Procedure, shortened: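 Recombinant kinase with fluorescent substrate; product separated from substrate by electrophoretic mobility shift and read 1 h after dosing. Duplicate screen at 25 uM, then concentration-response up to 50 uM; activity scored as signal loss against DMSO.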

[13] = molecular target: human MAP Kinase-Activated Protein Kinase 2 (MAPKAPK2), MAPKAPK2 (gene 9261) (UniProt P49137); experiment: NVS_ENZ_hMAPKAPK2: NovaScreen (NVS) Enzymatic Assay for human MAP Kinase-Activated Protein Kinase 2 (MAPKAPK2) (AID 2283178)
Procedure, shortened: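 Chemicals screened in duplicate at 25 uM, then to 50 uM top concentration in concentration-response, against recombinant human MAPKAPK2; substrate conversion read 1 hr post-dosing by fluorescence after electrophoretic mobility-shift separation, loss-of-signal relative to DMSO.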

[14] = molecular target: Glycogen synthase kinase-3 beta (Homo sapiens) (UniProt P49841); experiment: NVS_ENZ_hGSK3b: NovaScreen (NVS) Enzymatic Assay for human Glycogen Synthase Kinase-3 beta (GSK3b) (AID 2283165)
Procedure, shortened: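 Recombinant enzyme with specific fluorescent substrate, 1 h, product separated by electrophoretic mobility shift. Primary duplicate screen at 25 uM; actives (e.g. 30% inhibition) followed in singleton concentration-response to 50 uM. Signal loss fitted versus DMSO.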

[15] = molecular target: human Mitogen- and Stress-activated Protein Kinase-1 (Msk1), RPS6KA5 (gene 9252) (UniProt O75582); experiment: NVS_ENZ_hMsk1: NovaScreen (NVS) Enzymatic Assay for human Mitogen- and Stress-activated Protein Kinase-1 (Msk1) (AID 2283187)
Sequence of human Mitogen- and Stress-activated Protein Kinase-1 (Msk1), RPS6KA5 (gene 9252) (O75582 whole entry, looked up): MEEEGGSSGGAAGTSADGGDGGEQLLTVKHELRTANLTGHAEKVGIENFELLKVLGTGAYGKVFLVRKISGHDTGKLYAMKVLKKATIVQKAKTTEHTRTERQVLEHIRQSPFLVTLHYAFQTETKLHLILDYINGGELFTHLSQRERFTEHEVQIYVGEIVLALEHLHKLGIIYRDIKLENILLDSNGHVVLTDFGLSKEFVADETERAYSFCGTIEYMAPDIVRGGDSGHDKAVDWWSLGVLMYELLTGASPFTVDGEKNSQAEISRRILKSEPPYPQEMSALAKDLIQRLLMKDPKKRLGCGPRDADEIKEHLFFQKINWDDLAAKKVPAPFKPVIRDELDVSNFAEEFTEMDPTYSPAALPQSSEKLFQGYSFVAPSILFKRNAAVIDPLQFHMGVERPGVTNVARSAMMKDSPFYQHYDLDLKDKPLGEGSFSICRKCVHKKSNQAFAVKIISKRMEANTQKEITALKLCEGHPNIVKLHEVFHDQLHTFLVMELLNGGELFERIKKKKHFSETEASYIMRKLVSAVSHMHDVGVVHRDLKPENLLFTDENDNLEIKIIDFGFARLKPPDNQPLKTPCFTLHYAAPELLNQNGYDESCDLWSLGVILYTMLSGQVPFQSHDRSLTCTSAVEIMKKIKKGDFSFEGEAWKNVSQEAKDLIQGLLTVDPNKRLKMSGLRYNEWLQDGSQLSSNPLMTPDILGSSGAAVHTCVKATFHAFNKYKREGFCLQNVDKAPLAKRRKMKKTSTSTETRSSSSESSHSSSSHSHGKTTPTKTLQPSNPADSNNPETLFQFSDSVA
Procedure, shortened: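 Chemicals first run in duplicate at 25 uM, with actives followed up in singleton concentration series to 50 uM maximum. Enzyme activity came from substrate/product mobility-shift separation with fluorescence detection after 1 h incubation of the recombinant protein.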

[16] = molecular target: cAMP-dependent protein kinase catalytic subunit alpha (Homo sapiens) (UniProt P17612); experiment: NVS_ENZ_hPKA: NovaScreen (NVS) Enzymatic Assay for human Protein Kinase A (PKA) (AID 2283192)
Procedure, shortened: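 Cell-free kinase activity read by fluorescence after mobility-shift separation of substrate and product, 1 h post-dosing. Single-concentration duplicate screen (25 uM) preceded singleton concentration series (top 50 uM); loss of signal versus DMSO.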

[17] = molecular target: human Phosphodiesterase 10 (PDE10), PDE10A (gene 10846) (UniProt Q9Y233); experiment: NVS_ENZ_hPDE10: NovaScreen (NVS) Enzymatic Assay for human Phosphodiesterase 10 (PDE10) (AID 2283195)
Procedure, shortened: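 Fluorescence readout after mobility-shift separation of substrate and product, 1 h reaction with recombinant human enzyme. Single-concentration duplicates at 25 uM, then concentration-response up to 50 uM for chemicals reaching threshold; DMSO baseline.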

[18] = molecular target: human Phosphodiesterase 5 (PDE5), PDE5A (gene 8654) (UniProt O76074); experiment: NVS_ENZ_hPDE5: NovaScreen (NVS) Enzymatic Assay for human Phosphodiesterase 5 (PDE5) (AID 2283194)
Procedure, shortened: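 Screening began in duplicate at 25 uM, with actives taken into concentration-response. Enzyme activity of recombinant PDE5 toward its substrate was measured at 1 h by fluorescence mobility-shift detection, relative to DMSO controls.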

[19] = molecular target: human Insulin Receptor (InsR), INSR (gene 3643) (UniProt P06213); experiment: NVS_ENZ_hInsR: NovaScreen (NVS) Enzymatic Assay for human Insulin Receptor (InsR) (AID 2283168)
Procedure, shortened: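 Cell-free enzyme assay read 1 h post-dose by fluorescence after substrate/product mobility-shift separation. Duplicate 25 uM primary screen, then singleton concentration-response up to 50 uM for compounds passing threshold; loss of signal vs DMSO.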

## CC(C)(c1ccc(O)cc1)c1ccc(O)cc1
[1]
  outcome: inactive
[2]
  outcome: inactive
[3]
  outcome: inactive
[4]
  outcome: inactive
[5]
  outcome: inactive
[6]
  outcome: inactive
[7]
  AC50: 25.4 µM (active)
  outcome: inactive
[8]
  outcome: inactive

## C=CCOC(Cn1ccnc1)c1ccc(Cl)cc1Cl (stereo not drawn)
[4]
  outcome: inactive
[5]
  AC50: 9.22 µM (active)
[9]
  AC50: 18.6 µM (active)
[10]
  outcome: inactive

## c1ccc(Nc2ccccc2)cc1
[1]
  outcome: inactive

## N#CSCSc1nc2ccccc2s1
[11]
  AC50: 20 µM (active)
[12]
  outcome: inactive
[13]
  outcome: inactive
[7]
  outcome: inactive

## S=C([S-])NCCNC(=S)[S-].[Mn+2]
[14]
  AC50: 0.306 µM (active)
[3]
  AC50: 10 µM (active)
[13]
  AC50: 0.468 µM (active)
[4]
  AC50: 6.6 µM (active)
[5]
  outcome: inactive
[15]
  AC50: 2.09 µM (active)
[9]
  outcome: inactive
[10]
  AC50: 16.7 µM (active)
[16]
  AC50: 25 µM (active)
[17]
  AC50: 25 µM (active)
[7]
  outcome: inactive

## CCCCOC(=O)[C@@H](C)Oc1ccc(Oc2ccc(C(F)(F)F)cn2)cc1
[5]
  outcome: inactive
[6]
  outcome: inactive

## COC(=O)c1c(Cl)nn(C)c1S(=O)(=O)NC(=O)Nc1nc(OC)cc(OC)n1
[18]
  outcome: inactive

## CN(C)C(=O)Nc1ccc(Cl)c(Cl)c1
[19]
  outcome: inactive
[6]
  outcome: inactive

## COc1nc(C)nc(NC(=O)NS(=O)(=O)c2ccccc2OCCCl)n1
[13]
  AC50: 36.2 µM (active)
[9]
  AC50: 4.32 µM (active)

## CC(C)CCCCCCc1ccc(O)cc1
[11]
  outcome: inactive
[14]
  outcome: inactive
[2]
  outcome: inactive
[3]
  outcome: inactive
[13]
  outcome: inactive
[15]
  outcome: inactive
[10]
  outcome: inactive
[18]
  outcome: inactive

## C[C@]12CC[C@@H]3c4ccc(O)cc4C[C@@H](CCCCCCCCCS(=O)CCCC(F)(F)C(F)(F)F)[C@H]3[C@@H]1CC[C@@H]2O (stereo partly drawn)
[5]
  outcome: inactive
[6]
  outcome: inactive

## CCOC(=O)[C@H](C)Oc1ccc(Oc2nc3ccc(Cl)cc3o2)cc1
[4]
  outcome: inactive

## COC(=O)c1ccccc1S(=O)(=O)NC(=O)Nc1nc(OC(F)F)cc(OC(F)F)n1
[3]
  outcome: inactive
[13]
  outcome: inactive
[16]
  outcome: inactive

## CCNc1nc(N)nc(Cl)n1
[10]
  AC50: 25 µM (active)

## O=C(Nc1ccc([N+](=O)[O-])cc1Cl)c1cc(Cl)ccc1O
[3]
  outcome: inactive
[13]
  outcome: inactive

## CCCCC(CC)CN1C(=O)C2C3C=CC(C3)C2C1=O (stereo not drawn)
[5]
  outcome: inactive
[15]
  outcome: inactive

## CSC(=O)c1cccc2nnsc12
[11]
  outcome: inactive
[10]
  outcome: inactive
[18]
  outcome: inactive
